Results on 25 molecules are retold here after PubChem BioAssay (Tox21).

Results filed as inconclusive are left out. Active and inactive are the calls of the source. Unless noted, calls come from the whole dose curve; as a rule, active = well fitted curve in the direction sought with a large enough effect in the repeat runs; inconclusive = weak or mixed curves; inactive = no such curve, though single readings can be large; an effect the other way counts as inactive or inconclusive.

Assay [1] in a line: qHTS assay to identify small molecule antagonists of the glucocorticoid receptor (GR) signaling pathway - cell viability counter screen (AID 720693). Note: nearly all actives have a fitted effect of over 55% in size.
Assay [2] can be described thus: qHTS assay for identifying genotoxic compounds that show differential cytotoxicity against isogenic chicken DT40 cell lines with known DNA damage response pathways - wild type cell line (AID 743012). Note: nearly all actives have a fitted effect of over 60% in size. The method in brief: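 Quantitative HTS on parental DT40 cells: 40 h compound treatment at 37 C/5% CO2, with viability then determined by CellTiter-Glo luminescence. Values serve as the DNA repair-proficient reference for differential cytotoxicity.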
For orientation: qHTS replaces the single test concentration by a dilution series.

The nature of assay [3]: qHTS assay for identifying genotoxic compounds that show differential cytotoxicity against isogenic chicken DT40 cell lines with known DNA damage response pathways - Rev3 mutant cell line (AID 743014). Note: nearly all actives have a fitted effect of over 55% in size. Note: potency is the fitted concentration of half-maximal effect.
Assay [4] can be described thus: qHTS assay to identify small molecule antagonists of the androgen receptor (AR) signaling pathway - cell viability counter screen (AID 743033; note: nearly all actives have a fitted effect of over 45% in size).
The nature of assay [5]: qHTS assay to identify small molecule antagonists of the androgen receptor (AR) signaling pathway using the MDA cell line - cell viability counter screen (AID 743041; note: nearly all actives have a fitted effect of over 45% in size). The method in brief: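 MDA-kb2 AR-luc cells (MMTV-luciferase, AR/GR responsive) treated with compounds plus R1881 agonist for 16 h at 37C. CellTiter-Fluor added at 15.5 h; fluorescence read after 30 min in the same wells.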

Assay [6] is described as follows: qHTS assay for identifying genotoxic compounds that show differential cytotoxicity against isogenic chicken DT40 cell lines with known DNA damage response pathways - Rad54/Ku70 mutant cell line (AID 743015). Note: nearly all actives have a fitted effect of over 60% in size. Note: potency is the fitted concentration of half-maximal effect.
Assay [7] has as its target Androgen receptor (Homo sapiens) (UniProt P10275). Briefly: qHTS assay to identify small molecule agonists of the androgen receptor (AR) signaling pathway using the MDA cell line (AID 743040; note: nearly all actives have a fitted effect of over 20% in size). The method in brief:
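MDA-kb2 breast carcinoma cells carrying MMTV-luciferase (responsive to AR and GR), plated 5 h then treated 16 h with compounds at 37C, 0% CO2. Read-out was ONE-Glo luminescence after 30 min at room temperature.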

For assay [8] the target is unchanged. Kind of assay: qHTS assay to identify small molecule antagonists of the androgen receptor (AR) signaling pathway using the MDA cell line (AID 743042; note: nearly all actives have a fitted effect of over 55% in size). The method in brief: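 MDA-kb2 breast carcinoma cells carrying MMTV-luciferase (AR/GR responsive) were co-treated with compounds and the agonist R1881 for 16 h at 37C. Inhibition read as ONE-Glo luminescence; CellTiter-Fluor fluorescence measured in parallel for cytotoxicity.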

For assay [9] the target is unchanged. Kind of assay: qHTS assay to identify small molecule antagonists of the androgen receptor (AR) signaling pathway (AID 743035; active = well fitted inhibition curve with a large enough effect in the signal ratio in the repeat runs, not every such curve was filed as active; the % refers to the signal ratio). The method in brief: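 Cell line: GeneBLAzer AR-UAS-bla GripTite (HEK293). Stimulus: R1881 added after compound. Exposure: 16 h, 37C, 5% CO2. Readout: LiveBLAzer B/G FRET fluorescence after 2 h at room temperature.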
The target is the same in assay [10]. Briefly: qHTS assay to identify small molecule agonists of the androgen receptor (AR) signaling pathway (AID 743036; active = well fitted activation curve with a large enough effect in the signal ratio in the repeat runs, with a control signal flat, not every such curve was filed as active; the % refers to the signal ratio). In a few lines:
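HEK293 cells stably carrying a UAS-driven beta-lactamase reporter (GeneBLAzer AR-UAS-bla-GripTite) were plated at 2,000 cells/well, rested 4 h at 37C, then exposed to compounds in DMSO for 16 h. LiveBLAzer B/G FRET substrate was added for 2 h at room temperature; fluorescence read.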

Androgen receptor (Homo sapiens), sequence (P10275 whole entry, looked up): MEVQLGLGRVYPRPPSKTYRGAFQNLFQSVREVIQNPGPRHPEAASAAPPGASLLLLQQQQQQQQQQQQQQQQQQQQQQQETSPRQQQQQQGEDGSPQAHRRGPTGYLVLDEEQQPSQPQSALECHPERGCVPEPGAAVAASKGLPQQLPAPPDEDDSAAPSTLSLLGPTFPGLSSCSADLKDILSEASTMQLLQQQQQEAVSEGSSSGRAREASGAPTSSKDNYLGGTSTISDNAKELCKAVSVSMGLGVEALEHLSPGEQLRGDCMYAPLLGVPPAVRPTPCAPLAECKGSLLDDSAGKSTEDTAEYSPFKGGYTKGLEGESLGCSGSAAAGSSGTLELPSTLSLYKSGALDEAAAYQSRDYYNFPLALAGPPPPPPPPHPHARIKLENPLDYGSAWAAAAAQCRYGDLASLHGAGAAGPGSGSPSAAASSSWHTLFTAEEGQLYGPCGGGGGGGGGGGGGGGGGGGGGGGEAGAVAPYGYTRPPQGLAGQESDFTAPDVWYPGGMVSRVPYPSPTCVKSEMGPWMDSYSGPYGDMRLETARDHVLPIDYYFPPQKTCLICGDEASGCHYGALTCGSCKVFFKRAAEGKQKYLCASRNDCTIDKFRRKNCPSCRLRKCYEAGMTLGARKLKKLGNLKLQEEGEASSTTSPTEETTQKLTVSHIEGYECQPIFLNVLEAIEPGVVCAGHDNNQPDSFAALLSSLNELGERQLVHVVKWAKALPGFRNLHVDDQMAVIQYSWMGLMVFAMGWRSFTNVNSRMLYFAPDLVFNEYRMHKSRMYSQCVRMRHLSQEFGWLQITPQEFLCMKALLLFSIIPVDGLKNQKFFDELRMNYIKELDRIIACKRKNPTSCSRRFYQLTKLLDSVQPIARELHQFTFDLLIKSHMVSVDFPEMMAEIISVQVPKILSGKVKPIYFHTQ

Regarding `CC1=CC[C@@]23C[C@@H]1C(C)(C)[C@@H]2CC[C@H]3C`, the Potency result in assay [1], in assay [2], in assay [3], in assay [4] and in assay [5] was “inactive” throughout.
In the case of `CC(C)(C)C1(CCc2ccc(Cl)cc2)CO1` (stereo not drawn), the Potency result in assay [1], in assay [2], in assay [4] and in [5] was “inactive” in each case.
With `CCCCCCC(O)CCCCCCCCCCC(=O)OC` (stereo not drawn), the Potency entry in assay [1], in [2], in [4] and in assay [5] was “inactive” throughout. Besides, in assay [6], the Potency was 68.6 µM (active).
On to `FC(F)(F)C(F)(F)C(F)(F)C(F)(F)CCI`, for which the Potency result in [1], in assay [2], in assay [6], in [4] and in assay [5] was “inactive” each time.
Take `CCN(CC)C(=O)/C(C#N)=C/c1cc(O)c(O)c([N+](=O)[O-])c1`: the Potency result in assay [1], in [2], in assay [6], in assay [4], in assay [7] and in assay [5] was “inactive” throughout. In addition, in [8], the Potency entry was “inactive”.
Turning to `CCCCCCCC(=O)Oc1c(Br)cc(C#N)cc1Br`, the Potency entry in assay [1], in assay [2], in assay [3] and in assay [5] was “inactive” in each case.
Take `CC(=O)NCCO`: the Potency entry in assay [1], in assay [2], in [6], in [4] and in assay [5] was “inactive” throughout.
For `CCCCCCCCCCCCCOS(=O)(=O)O`, the Potency entry in [1], in [2], in [9], in assay [7], in assay [5] and in [8] was “inactive” in each case.
As for `CCC(CO)(CO)CO`, the Potency entry in assay [1], in assay [2], in assay [4], in [9], in [7] and in [5] was “inactive” in each case. In addition, the Potency entry in assay [8] is “inactive”. Also, the molecule was called inactive in assay [10].
On to `COC(=O)CC(C(C)=O)C(=O)OC` (stereo not drawn), for which the Potency result in [1], in [2], in [6], in [4], in [9] and in assay [7] was “inactive” each time. The Potency entry in [5] and in assay [8] was “inactive” throughout. In addition, in assay [10], the outcome was inactive.
Take `C[C@@H]1C[C@H]2[C@@H]3CCC4=CC(=O)C=C[C@]4(C)[C@@]3(F)[C@@H](O)C[C@]2(C)[C@@]1(O)C(=O)COP(=O)(O)O`: the Potency entry in [1], in [2], in assay [6], in [4] and in assay [5] was “inactive” each time.
Turning to `CCC(CO)(CO)[N+](=O)[O-]`, the Potency result in [1], in assay [2], in assay [6], in assay [4] and in assay [5] was “inactive” throughout.
As to `Cc1cn([C@H]2C[C@H](F)[C@@H](CO)O2)c(=O)[nH]c1=O`, the Potency entry in [1], in assay [3], in [6], in [4], in assay [9] and in [7] was “inactive” in each case. In addition, the Potency entry in assay [5] and in [8] was “inactive” in each case. Further, the outcome in assay [10] was inactive.
Take `CC[C@@H](CO)NCCN[C@@H](CC)CO`: the Potency entry in assay [1], in [2], in [6], in assay [4] and in assay [5] was “inactive” each time.
`Nc1ccc(S(=O)(=O)NCc2ccccc2)cc1`: the Potency result in [1], in assay [2], in [6] and in assay [4] was “inactive” in each case.
As for `Cc1ccccc1S(N)(=O)=O`, the Potency entry in assay [1], in assay [3], in assay [6], in assay [4] and in assay [5] was “inactive” each time.
With `CC(=O)C(=O)CC(C)C`, the Potency entry in assay [1], in assay [2], in [6], in [4] and in assay [5] was “inactive” in each case.
`O=C(NS(=O)(=O)/C=C/c1ccccc1)c1ccc(F)cc1Cl`: the Potency entry in assay [1], in assay [2], in assay [6], in assay [4] and in [5] was “inactive” throughout.
On to `CCN(CC)c1cccc(O)c1`, for which the Potency result in [1], in assay [2], in assay [6], in assay [4], in assay [7] and in assay [5] was “inactive” throughout. Besides, the Potency result in [8] was “inactive”.
On to `COc1cc(S(=O)(=O)Nc2ccccc2)c(OC)cc1N`, for which the Potency entry in assay [1], in assay [6], in [4] and in [5] was “inactive” in each case.
As to `O=C(/C=C/c1ccc([N+](=O)[O-])cc1)c1ccccc1`, the Potency result in assay [1], in [3], in [6], in assay [4] and in assay [5] was “inactive” in each case.
`O=C(O)c1cccc(C[C@@H]2COc3ccc(OCc4nc5cc(F)ccc5s4)cc3[C@@H]2O)c1`: the Potency result in assay [1], in [4] and in assay [5] was “inactive” in each case. The Potency in assay [3] is 68.7 µM (active).
Consider `Cc1ccc2c(c1[N+](=O)[O-])C(=O)c1ccccc1C2=O`, for which the Potency result in [1], in assay [4] and in assay [5] was “inactive” in each case. Moreover, the Potency in assay [6] is 30 µM (active).
Take `COC(=O)c1sccc1S(N)(=O)=O`: the Potency result in assay [1], in assay [6], in assay [4] and in assay [5] was “inactive” each time.
As for `c1ccc(CNc2ncnc3c2ncn3C2CCCCO2)cc1` (stereo not drawn), the Potency result in assay [1], in [4] and in assay [5] was “inactive” each time. Besides, the Potency in assay [6] is 61.1 µM (active).
